Values joined by “and” are separate entries in the source; they are usually repeats but may differ in a detail not shown here. Equal values may be shown once. About 2,000 (36%) of roughly 5,500 compounds were called active. Another 18% or so got no clear call; they are omitted. Cut-off read from the data, not from the text of the source: active = normalized growth mostly below about 0.91 (no sharp cut-off); inconclusive = no clear call, values can overlap the other calls; inactive = mostly above about 0.92. The list shows a part of the results.
Assay: chemical genetic growth profiling, strain panel (AID 1159580);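 note: tested at 20 µM; growth read once vehicle control cultures reached saturation at 30 °C; 1 = growth at the plate median or of vehicle wells; lower values mean less growth of the strain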
Conditions: growth OD

Measured: normalized growth

Cn1c(=O)[nH]c2ncn(C)c2c1=O
inactive: S. cerevisiae deletion strains, locus YJR043C, strain POL32, active compounds read low 1.02 | S. cerevisiae deletion strains, locus YJR075W, strain HOC1, active compounds read low 1.01 and 1 | S. cerevisiae deletion strains, locus YKL009W, strain mrt4, active compounds read low 1.03 | S. cerevisiae deletion strains, locus YKL068W, active compounds read low 0.988 | S. cerevisiae deletion strains, locus YKL085W, strain MDH1 (second series), active compounds read low 0.993 | S. cerevisiae deletion strains, locus YKL085W, strain MDH1, active compounds read low 0.993 | S. cerevisiae deletion strains, locus YKL160W, strain elf1, active compounds read low 1.02 | S. cerevisiae deletion strains, locus YKL190W, strain CNB1, active compounds read low 1.01 | S. cerevisiae deletion strains, locus YKR001C, strain vps1, active compounds read low 0.997 | S. cerevisiae deletion strains, locus YKR026C, strain gcn3, active compounds read low 0.964 | S. cerevisiae deletion strains, locus YKR091W, strain srl3, active compounds read low 0.98 | S. cerevisiae deletion strains, locus YLL001W, strain dnm1, active compounds read low 0.988 | S. cerevisiae deletion strains, locus YLL026W, active compounds read low 0.989 | S. cerevisiae deletion strains, locus YLL041C, strain sdh2, active compounds read low 0.978 | S. cerevisiae deletion strains, locus YLR027C, strain aat2, active compounds read low 1 | S. cerevisiae deletion strains, locus YLR039C, strain RIC1, active compounds read low 1.02 | S. cerevisiae deletion strains, locus YLR058C, strain SHM2, active compounds read low 1.01 | S. cerevisiae deletion strains, locus YLR102C, strain apc9, active compounds read low 0.995 | S. cerevisiae deletion strains, locus YLR221C, strain rsa3, active compounds read low 0.943 | S. cerevisiae deletion strains, locus YLR258W, strain gsy2, active compounds read low 0.993 | S. cerevisiae deletion strains, locus YLR262C, strain YPT6 (second series), active compounds read low 0.983 | S. cerevisiae deletion strains, locus YLR262C, strain YPT6, active compounds read low 1.03 | S. cerevisiae deletion strains, locus YLR268W, strain sec22, active compounds read low 0.988 | S. cerevisiae deletion strains, locus YLR320W, strain mms22, active compounds read low 0.97 | S. cerevisiae deletion strains, locus YLR330W, strain CHS5, active compounds read low 1.01 | S. cerevisiae deletion strains, locus YLR342W, strain FKS1 (second series), active compounds read low 1.03 | S. cerevisiae deletion strains, locus YLR342W, strain FKS1, active compounds read low 0.975 | S. cerevisiae deletion strains, locus YLR357W, strain rsc2, active compounds read low 0.97 | S. cerevisiae deletion strains, locus YLR370C, strain arc18, active compounds read low 0.966 | S. cerevisiae deletion strains, locus YLR371W, strain rom2, active compounds read low 0.986 | S. cerevisiae deletion strains, locus YLR384C, strain iki3, active compounds read low 0.97 | S. cerevisiae deletion strains, locus YLR418C, strain cdc73, active compounds read low 1 | S. cerevisiae deletion strains, locus YML016C, strain PPZ1, active compounds read low 1.01 | S. cerevisiae deletion strains, locus YML032C, strain rad52, active compounds read low 0.995 | S. cerevisiae deletion strains, locus YML120C, strain ndi1, active compounds read low 0.995 | S. cerevisiae deletion strains, locus YML124C, strain tub3, active compounds read low 0.993 | S. cerevisiae deletion strains, locus YMR058W, strain fet3, active compounds read low 0.981 | S. cerevisiae deletion strains, locus YMR078C, strain ctf18, active compounds read low 0.984 | S. cerevisiae deletion strains, locus YMR125W, strain sto1, active compounds read low 0.987 | S. cerevisiae deletion strains, locus YMR129W, active compounds read low 0.984 | S. cerevisiae deletion strains, locus YMR205C, strain PFK2, active compounds read low 0.995 | S. cerevisiae deletion strains, locus YMR223W, strain ubp8, active compounds read low 1.01 | S. cerevisiae deletion strains, locus YMR231W, strain pep5, active compounds read low 0.961 | S. cerevisiae deletion strains, locus YMR263W, strain SAP30, active compounds read low 1.01 and 0.996 | S. cerevisiae deletion strains, locus YMR307W, strain GAS1, active compounds read low 1.06 and 0.981 | S. cerevisiae deletion strains, locus YNL067W, strain RPL9B, active compounds read low 1.01 | S. cerevisiae deletion strains, locus YNL071W, strain lat1, active compounds read low 0.974 | S. cerevisiae deletion strains, locus YNL128W, strain TEP1, active compounds read low 1.02 | S. cerevisiae deletion strains, locus YNL153C, strain GIM3, active compounds read low 1.01 and 0.984 | S. cerevisiae deletion strains, locus YNL175C, strain NOP13, active compounds read low 0.997 | S. cerevisiae deletion strains, locus YNL197C, strain WHI3, active compounds read low 0.995 | S. cerevisiae deletion strains, locus YNL209W, strain ssb2, active compounds read low 0.99 | S. cerevisiae deletion strains, locus YNL224C, strain SQS1, active compounds read low 0.99 | S. cerevisiae deletion strains, locus YNL233W, strain BNI4, active compounds read low 1.01 | S. cerevisiae deletion strains, locus YNL250W, strain rad50, active compounds read low 0.994 | S. cerevisiae deletion strains, locus YNL271C, strain bni1, active compounds read low 0.993 | S. cerevisiae deletion strains, locus YNL298W, strain CLA4, active compounds read low 1 | S. cerevisiae deletion strains, locus YNL307C, strain MCK1, active compounds read low 1.01 | S. cerevisiae deletion strains, locus YNL322C, strain KRE1 (second series), active compounds read low 0.989 | S. cerevisiae deletion strains, locus YNL322C, strain KRE1, active compounds read low 1 and 1.01 | S. cerevisiae deletion strains, locus YNR049C, strain mso1, active compounds read low 0.974 | S. cerevisiae deletion strains, locus YNR052C, strain pop2, active compounds read low 0.992 | S. cerevisiae deletion strains, locus YOL006C, strain TOP1, active compounds read low 1.04 | S. cerevisiae deletion strains, locus YOL012C, strain htz1 0.946 | S. cerevisiae deletion strains, locus YOL147C, strain pex11, active compounds read low 0.988 | S. cerevisiae deletion strains, locus YOR001W, strain rrp6, active compounds read low 0.925 | S. cerevisiae deletion strains, locus YOR061W, strain CKA2, active compounds read low 1.01 | S. cerevisiae deletion strains, locus YOR069W, strain VPS5, active compounds read low 1.01 | S. cerevisiae deletion strains, locus YOR070C, strain gyp1, active compounds read low 0.985 | S. cerevisiae deletion strains, locus YOR080W, strain dia2, active compounds read low 0.977 | S. cerevisiae deletion strains, locus YOR083W, strain WHI5 (second series), active compounds read low 1.02 | S. cerevisiae deletion strains, locus YOR083W, strain WHI5, active compounds read low 1.03 | S. cerevisiae deletion strains, locus YOR106W, strain vam3, active compounds read low 1.01 | S. cerevisiae deletion strains, locus YOR136W, strain idh2, active compounds read low 0.995 | S. cerevisiae deletion strains, locus YOR144C, strain elg1, active compounds read low 0.98 | S. cerevisiae deletion strains, locus YOR184W, strain ser1, active compounds read low 0.991 | S. cerevisiae deletion strains, locus YOR265W, strain rbl2, active compounds read low 0.974 | S. cerevisiae deletion strains, locus YOR270C, strain vph1, active compounds read low 0.971 | S. cerevisiae deletion strains, locus YOR290C, strain snf2, active compounds read low 1.01 | S. cerevisiae deletion strains, locus YOR316C, strain cot1, active compounds read low 0.987 | S. cerevisiae deletion strains, locus YPL051W, strain arl3, active compounds read low 0.982 | S. cerevisiae deletion strains, locus YPL055C, strain LGE1, active compounds read low 1.04 | S. cerevisiae deletion strains, locus YPL078C, strain atp4, active compounds read low 1.01 | S. cerevisiae deletion strains, locus YPL106C, strain sse1, active compounds read low 0.984 | S. cerevisiae deletion strains, locus YPL240C, strain hsp82, active compounds read low 0.971 | S. cerevisiae deletion strains, locus YPL241C, strain CIN2, active compounds read low 1.01 | S. cerevisiae deletion strains, locus YPR119W, strain clb2, active compounds read low 0.983 | S. cerevisiae deletion strains, locus YPR141C, strain kar3, active compounds read low 0.987 | S. cerevisiae deletion strains, locus YPR163C, strain tif3, active compounds read low 0.977 | S. cerevisiae deletion strains, locus YPR167C, strain met16, active compounds read low 0.994 | S. cerevisiae deletion strains, strain wtn01, active compounds read low 0.992 | S. cerevisiae strains, strain wild type, active compounds read low 1
active: S. cerevisiae deletion strains, locus YNL248C, strain rpa49, active compounds read low 0.874
